Test results reported in publication PMC12820563, “FoxP3 forms a head-to-head dimer in vivo and stabilizes its multimerization on adjacent microsatellites”.
In all, about 16,000 sequences were measured (“rpm ratio (pull-down/input)”: median about 0.5, highest 2% from about 5.5 on). Many of the other results were omitted from the sample, so the highest values are more common in it than they were.

biological target: T1, MBP-FoxP3dN (Mus musculus, UniProt Q99JB6 188-423); assay: PD-seq (MBP pull-down with sequencing); 20 mM Tris-HCl pH 7.5, 100 mM NaCl, 1.5 mM MgCl2, 0.4 uM protein, 0.1 uM dsDNA library, 30 min, room temperature, amylose pull-down; high values mean tight binding; settings: protein: recombinant; tags: His6-MBP; chain copies: 2; dsDNA, one strand shown
T1 sequence: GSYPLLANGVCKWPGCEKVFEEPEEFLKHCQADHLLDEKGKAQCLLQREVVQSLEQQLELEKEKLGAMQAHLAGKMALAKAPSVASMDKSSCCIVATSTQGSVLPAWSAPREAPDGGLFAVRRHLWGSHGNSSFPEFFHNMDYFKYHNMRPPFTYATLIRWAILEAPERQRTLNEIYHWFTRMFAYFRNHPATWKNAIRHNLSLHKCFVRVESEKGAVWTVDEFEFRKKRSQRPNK
Summary of the method: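 The N-terminus-lacking fragment of mouse FoxP3 or FoxP1 carried a His6-MBP tag and was expressed in E. coli. At 0.4 µM it was incubated with 0.1 µM Klenow-filled degenerate double-stranded DNA library for 30 min at room temperature in Tris pH 7.5 buffer with NaCl and MgCl2, and complexes were caught on amylose resin, washed three times, released with proteinase K, PCR-barcoded and Illumina-sequenced. Binding is reads-per-million enrichment of pull-down over input with replicates pooled.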

Sequence	binding signal
GATGATTGTTCTCCCAGCTGATGAATTGATTCGCTCGAGTAAACAAATTTTCCTAATCTTTCTGTTCAAGCGCCATCTAC	0.331 RPM ratio (pull-down/input)
GATGATTGTTCTCCCAGCTGATGAATTGTGTTTCTCGAGTAAACAAATTTTCCTAATCTTTCTGTTCAAGCGCCATCTAC	4.32 RPM ratio (pull-down/input)
GATGATTGTTCTCCCAGCTGATGAATTGAATCCTTCGAGTAAACAAATTTTCCTAATCTTTCTGTTCAAGCGCCATCTAC	0.33 RPM ratio (pull-down/input)
GATGATTGTTCTCCCAGCTGATGAATTTTGCATTTCGAGTAAACAAATTTTCCTAATCTTTCTGTTCAAGCGCCATCTAC	6.44 RPM ratio (pull-down/input)
GATGATTGTTCTCCCAGCTGATGAATTATTTTTGTCGAGTAAACAAATTTTCCTAATCTTTCTGTTCAAGCGCCATCTAC	0.947 RPM ratio (pull-down/input)
GATGATTGTTCTCCCAGCTGATGAATTTATGTTATCGAGTAAACAAATTTTCCTAATCTTTCTGTTCAAGCGCCATCTAC	3.24 RPM ratio (pull-down/input)
GATGATTGTTCTCCCAGCTGATGAATTGACGTAGTCGAGTAAACAAATTTTCCTAATCTTTCTGTTCAAGCGCCATCTAC	0.381 RPM ratio (pull-down/input)
GATGATTGTTCTCCCAGCTGATGAATTAAATACATCGAGTAAACAAATTTTCCTAATCTTTCTGTTCAAGCGCCATCTAC	0.687 RPM ratio (pull-down/input)
GATGATTGTTCTCCCAGCTGATGAATTCTGTTGATCGAGTAAACAAATTTTCCTAATCTTTCTGTTCAAGCGCCATCTAC	6.26 RPM ratio (pull-down/input)
GATGATTGTTCTCCCAGCTGATGAATTACGAGGTTCGAGTAAACAAATTTTCCTAATCTTTCTGTTCAAGCGCCATCTAC	0.392 RPM ratio (pull-down/input)
GATGATTGTTCTCCCAGCTGATGAATTTGTATCATCGAGTAAACAAATTTTCCTAATCTTTCTGTTCAAGCGCCATCTAC	5.48 RPM ratio (pull-down/input)
GATGATTGTTCTCCCAGCTGATGAATTTATTGACTCGAGTAAACAAATTTTCCTAATCTTTCTGTTCAAGCGCCATCTAC	5.75 RPM ratio (pull-down/input)
GATGATTGTTCTCCCAGCTGATGAATTCTGTCGCTCGAGTAAACAAATTTTCCTAATCTTTCTGTTCAAGCGCCATCTAC	0.926 RPM ratio (pull-down/input)
GATGATTGTTCTCCCAGCTGATGAATTTGCAGCTTCGAGTAAACAAATTTTCCTAATCTTTCTGTTCAAGCGCCATCTAC	1.22 RPM ratio (pull-down/input)
GATGATTGTTCTCCCAGCTGATGAATTAATTGTCTCGAGTAAACAAATTTTCCTAATCTTTCTGTTCAAGCGCCATCTAC	3.16 RPM ratio (pull-down/input)
GATGATTGTTCTCCCAGCTGATGAATTTTTGCAATCGAGTAAACAAATTTTCCTAATCTTTCTGTTCAAGCGCCATCTAC	3.95 RPM ratio (pull-down/input)
GATGATTGTTCTCCCAGCTGATGAATTAGCCACTTCGAGTAAACAAATTTTCCTAATCTTTCTGTTCAAGCGCCATCTAC	1.09 RPM ratio (pull-down/input)
GATGATTGTTCTCCCAGCTGATGAATTATCAGGCTCGAGTAAACAAATTTTCCTAATCTTTCTGTTCAAGCGCCATCTAC	0.299 RPM ratio (pull-down/input)
GATGATTGTTCTCCCAGCTGATGAATTAAGCATTTCGAGTAAACAAATTTTCCTAATCTTTCTGTTCAAGCGCCATCTAC	6.1 RPM ratio (pull-down/input)
GATGATTGTTCTCCCAGCTGATGAATTGCGCATCTCGAGTAAACAAATTTTCCTAATCTTTCTGTTCAAGCGCCATCTAC	8.03 RPM ratio (pull-down/input)
GATGATTGTTCTCCCAGCTGATGAATTAGACCAGTCGAGTAAACAAATTTTCCTAATCTTTCTGTTCAAGCGCCATCTAC	0.233 RPM ratio (pull-down/input)
GATGATTGTTCTCCCAGCTGATGAATTCTTAGCCTCGAGTAAACAAATTTTCCTAATCTTTCTGTTCAAGCGCCATCTAC	0.373 RPM ratio (pull-down/input)

Sequence	binding signal
GATGATTGTTCTCCCAGCTGATGAATTGGTTTGCTCGAGTAAACAAATTTTCCTAATCTTTCTGTTCAAGCGCCATCTAC	4.24 RPM ratio (pull-down/input)
GATGATTGTTCTCCCAGCTGATGAATTACACCTCTCGAGTAAACAAATTTTCCTAATCTTTCTGTTCAAGCGCCATCTAC	0.705 RPM ratio (pull-down/input)
GATGATTGTTCTCCCAGCTGATGAATTGCTGAATTCGAGTAAACAAATTTTCCTAATCTTTCTGTTCAAGCGCCATCTAC	0.916 RPM ratio (pull-down/input)
GATGATTGTTCTCCCAGCTGATGAATTAGTGCATTCGAGTAAACAAATTTTCCTAATCTTTCTGTTCAAGCGCCATCTAC	7.28 RPM ratio (pull-down/input)
GATGATTGTTCTCCCAGCTGATGAATTCTATTTGTCGAGTAAACAAATTTTCCTAATCTTTCTGTTCAAGCGCCATCTAC	5.87 RPM ratio (pull-down/input)
GATGATTGTTCTCCCAGCTGATGAATTCGCCCACTCGAGTAAACAAATTTTCCTAATCTTTCTGTTCAAGCGCCATCTAC	0.406 RPM ratio (pull-down/input)
GATGATTGTTCTCCCAGCTGATGAATTCAGCAAATCGAGTAAACAAATTTTCCTAATCTTTCTGTTCAAGCGCCATCTAC	0.539 RPM ratio (pull-down/input)
GATGATTGTTCTCCCAGCTGATGAATTTTATTTTTCGAGTAAACAAATTTTCCTAATCTTTCTGTTCAAGCGCCATCTAC	4.17 RPM ratio (pull-down/input)
GATGATTGTTCTCCCAGCTGATGAATTTTCCTTATCGAGTAAACAAATTTTCCTAATCTTTCTGTTCAAGCGCCATCTAC	0.31 RPM ratio (pull-down/input)
GATGATTGTTCTCCCAGCTGATGAATTGGCGTCCTCGAGTAAACAAATTTTCCTAATCTTTCTGTTCAAGCGCCATCTAC	1.06 RPM ratio (pull-down/input)
GATGATTGTTCTCCCAGCTGATGAATTTGTACTCTCGAGTAAACAAATTTTCCTAATCTTTCTGTTCAAGCGCCATCTAC	2.81 RPM ratio (pull-down/input)
GATGATTGTTCTCCCAGCTGATGAATTTGTATATTCGAGTAAACAAATTTTCCTAATCTTTCTGTTCAAGCGCCATCTAC	6.34 RPM ratio (pull-down/input)
GATGATTGTTCTCCCAGCTGATGAATTATGTTTATCGAGTAAACAAATTTTCCTAATCTTTCTGTTCAAGCGCCATCTAC	8.36 RPM ratio (pull-down/input)
GATGATTGTTCTCCCAGCTGATGAATTGCGTCATTCGAGTAAACAAATTTTCCTAATCTTTCTGTTCAAGCGCCATCTAC	2.09 RPM ratio (pull-down/input)
GATGATTGTTCTCCCAGCTGATGAATTGGTATGGTCGAGTAAACAAATTTTCCTAATCTTTCTGTTCAAGCGCCATCTAC	1.45 RPM ratio (pull-down/input)
GATGATTGTTCTCCCAGCTGATGAATTATTATGTTCGAGTAAACAAATTTTCCTAATCTTTCTGTTCAAGCGCCATCTAC	1.3 RPM ratio (pull-down/input)
GATGATTGTTCTCCCAGCTGATGAATTTTTGCTGTCGAGTAAACAAATTTTCCTAATCTTTCTGTTCAAGCGCCATCTAC	0.548 RPM ratio (pull-down/input)
GATGATTGTTCTCCCAGCTGATGAATTTGTTTGTTCGAGTAAACAAATTTTCCTAATCTTTCTGTTCAAGCGCCATCTAC	7.56 RPM ratio (pull-down/input)
GATGATTGTTCTCCCAGCTGATGAATTTCGGGCCTCGAGTAAACAAATTTTCCTAATCTTTCTGTTCAAGCGCCATCTAC	0.404 RPM ratio (pull-down/input)
GATGATTGTTCTCCCAGCTGATGAATTGCATCAATCGAGTAAACAAATTTTCCTAATCTTTCTGTTCAAGCGCCATCTAC	3.31 RPM ratio (pull-down/input)
GATGATTGTTCTCCCAGCTGATGAATTTTTTTACTCGAGTAAACAAATTTTCCTAATCTTTCTGTTCAAGCGCCATCTAC	0.35 RPM ratio (pull-down/input)
GATGATTGTTCTCCCAGCTGATGAATTACTCCACTCGAGTAAACAAATTTTCCTAATCTTTCTGTTCAAGCGCCATCTAC	0.339 RPM ratio (pull-down/input)

Sequence	binding signal
GATGATTGTTCTCCCAGCTGATGAATTCCTCGACTCGAGTAAACAAATTTTCCTAATCTTTCTGTTCAAGCGCCATCTAC	0.213 RPM ratio (pull-down/input)
GATGATTGTTCTCCCAGCTGATGAATTTGCTTGGTCGAGTAAACAAATTTTCCTAATCTTTCTGTTCAAGCGCCATCTAC	5.74 RPM ratio (pull-down/input)
GATGATTGTTCTCCCAGCTGATGAATTATTCATTTCGAGTAAACAAATTTTCCTAATCTTTCTGTTCAAGCGCCATCTAC	0.406 RPM ratio (pull-down/input)
GATGATTGTTCTCCCAGCTGATGAATTTAGCCTCTCGAGTAAACAAATTTTCCTAATCTTTCTGTTCAAGCGCCATCTAC	5.79 RPM ratio (pull-down/input)
GATGATTGTTCTCCCAGCTGATGAATTTGATTTATCGAGTAAACAAATTTTCCTAATCTTTCTGTTCAAGCGCCATCTAC	2.99 RPM ratio (pull-down/input)
GATGATTGTTCTCCCAGCTGATGAATTTAGACCGTCGAGTAAACAAATTTTCCTAATCTTTCTGTTCAAGCGCCATCTAC	0.5 RPM ratio (pull-down/input)
GATGATTGTTCTCCCAGCTGATGAATTGTATATTTCGAGTAAACAAATTTTCCTAATCTTTCTGTTCAAGCGCCATCTAC	3.17 RPM ratio (pull-down/input)
GATGATTGTTCTCCCAGCTGATGAATTGAGACTATCGAGTAAACAAATTTTCCTAATCTTTCTGTTCAAGCGCCATCTAC	0.692 RPM ratio (pull-down/input)
GATGATTGTTCTCCCAGCTGATGAATTCGCGCATTCGAGTAAACAAATTTTCCTAATCTTTCTGTTCAAGCGCCATCTAC	7.06 RPM ratio (pull-down/input)
GATGATTGTTCTCCCAGCTGATGAATTGGTGAGATCGAGTAAACAAATTTTCCTAATCTTTCTGTTCAAGCGCCATCTAC	0.341 RPM ratio (pull-down/input)
GATGATTGTTCTCCCAGCTGATGAATTTGACTTTTCGAGTAAACAAATTTTCCTAATCTTTCTGTTCAAGCGCCATCTAC	0.49 RPM ratio (pull-down/input)
GATGATTGTTCTCCCAGCTGATGAATTAATGAATTCGAGTAAACAAATTTTCCTAATCTTTCTGTTCAAGCGCCATCTAC	0.682 RPM ratio (pull-down/input)
GATGATTGTTCTCCCAGCTGATGAATTGATTTGATCGAGTAAACAAATTTTCCTAATCTTTCTGTTCAAGCGCCATCTAC	0.64 RPM ratio (pull-down/input)
GATGATTGTTCTCCCAGCTGATGAATTATTTATTTCGAGTAAACAAATTTTCCTAATCTTTCTGTTCAAGCGCCATCTAC	2.74 RPM ratio (pull-down/input)
GATGATTGTTCTCCCAGCTGATGAATTATTTTGTTCGAGTAAACAAATTTTCCTAATCTTTCTGTTCAAGCGCCATCTAC	1.15 RPM ratio (pull-down/input)
GATGATTGTTCTCCCAGCTGATGAATTTGTAATGTCGAGTAAACAAATTTTCCTAATCTTTCTGTTCAAGCGCCATCTAC	3.87 RPM ratio (pull-down/input)
GATGATTGTTCTCCCAGCTGATGAATTAGCCGGCTCGAGTAAACAAATTTTCCTAATCTTTCTGTTCAAGCGCCATCTAC	0.203 RPM ratio (pull-down/input)
GATGATTGTTCTCCCAGCTGATGAATTCATTCCGTCGAGTAAACAAATTTTCCTAATCTTTCTGTTCAAGCGCCATCTAC	0.236 RPM ratio (pull-down/input)
GATGATTGTTCTCCCAGCTGATGAATTCCTCCGTTCGAGTAAACAAATTTTCCTAATCTTTCTGTTCAAGCGCCATCTAC	0.255 RPM ratio (pull-down/input)
GATGATTGTTCTCCCAGCTGATGAATTTAAGTGCTCGAGTAAACAAATTTTCCTAATCTTTCTGTTCAAGCGCCATCTAC	0.628 RPM ratio (pull-down/input)
